In PubChem BioAssay:
Results filed as inconclusive are left out. Calls of active or inactive are those of the source.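 Rule for the calls, unless noted: active = inhibition over a set limit, the all-compound mean plus 3 SD, in both replicate runs; inconclusive = over that limit in just one replicate run; inactive = at or under that limit in both runs.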

Key:
[1] = Her2 expression decrease, cell viability multiplex – SKBR3 breast tumor cells, AlphaScreen, ATP viability, primary screen (AID 461;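 active = Her2 level under about 52% in both replicate screens, with viability over 70% of control, limit read from the data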;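 for Her2 level: lower value means less Her2 protein in the cells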;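 for viability: percent of carrier control wells set as 100% viability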); conditions: SKBR3 Her2 protein level, 18-24 h, measured here: SKBR3 viability, ATP luminescence, at 10 µM
[2] = biological target: Receptor tyrosine-protein kinase erbB-2 (Homo sapiens) (UniProt P04626); test: as above; conditions: 18-24 h, at 10 µM, stronger effect = lower value
Receptor tyrosine-protein kinase erbB-2 (Homo sapiens), sequence (P04626 whole entry, looked up): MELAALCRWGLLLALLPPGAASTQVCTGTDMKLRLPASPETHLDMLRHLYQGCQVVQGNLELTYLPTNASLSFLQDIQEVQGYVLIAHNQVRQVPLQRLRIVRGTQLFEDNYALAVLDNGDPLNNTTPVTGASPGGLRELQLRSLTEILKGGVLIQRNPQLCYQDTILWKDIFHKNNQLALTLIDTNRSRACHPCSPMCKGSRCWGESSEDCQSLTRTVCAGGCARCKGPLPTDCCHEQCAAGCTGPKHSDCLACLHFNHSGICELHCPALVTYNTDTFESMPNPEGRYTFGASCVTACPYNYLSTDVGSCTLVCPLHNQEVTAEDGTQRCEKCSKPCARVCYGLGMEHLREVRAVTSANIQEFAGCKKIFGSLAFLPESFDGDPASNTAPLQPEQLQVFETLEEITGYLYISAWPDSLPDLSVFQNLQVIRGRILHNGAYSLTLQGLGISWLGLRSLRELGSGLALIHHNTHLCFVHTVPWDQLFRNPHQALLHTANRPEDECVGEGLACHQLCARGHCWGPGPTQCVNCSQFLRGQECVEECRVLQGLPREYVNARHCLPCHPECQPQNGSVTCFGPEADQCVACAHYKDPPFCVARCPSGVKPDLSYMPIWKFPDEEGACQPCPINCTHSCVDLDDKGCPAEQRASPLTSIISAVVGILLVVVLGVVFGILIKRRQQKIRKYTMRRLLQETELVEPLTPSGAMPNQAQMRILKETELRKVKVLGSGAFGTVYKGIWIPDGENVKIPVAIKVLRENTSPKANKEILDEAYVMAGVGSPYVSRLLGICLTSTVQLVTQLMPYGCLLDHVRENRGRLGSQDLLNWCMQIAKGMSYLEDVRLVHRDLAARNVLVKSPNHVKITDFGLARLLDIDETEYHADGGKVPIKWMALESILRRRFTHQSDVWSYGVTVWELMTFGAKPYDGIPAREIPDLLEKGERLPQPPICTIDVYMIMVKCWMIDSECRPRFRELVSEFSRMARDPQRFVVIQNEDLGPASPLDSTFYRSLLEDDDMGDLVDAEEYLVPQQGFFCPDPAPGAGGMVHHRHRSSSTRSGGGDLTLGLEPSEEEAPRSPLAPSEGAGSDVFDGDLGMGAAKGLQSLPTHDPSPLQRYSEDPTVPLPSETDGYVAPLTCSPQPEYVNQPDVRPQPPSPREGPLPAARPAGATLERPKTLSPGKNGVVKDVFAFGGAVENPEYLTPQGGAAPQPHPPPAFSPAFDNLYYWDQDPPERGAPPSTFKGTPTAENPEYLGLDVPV

[3] = reduced viability of SK-BR-3 breast cancer cells – cell-based, 24 h, human, pilot screen (AID 572;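 active = viability at or below 10% of carrier control in both of two separate runs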;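 note: compound exposure lasted between 18 and 24 h rather than exactly 24 h; 100% = carrier-treated control wells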); conditions: SK-BR-3 viability, CellTiter-Glo luminescence, at 10 µM, stronger effect = lower value
[4] = HUVEC growth inhibition – cell-based, human, primary screen (AID 575;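 active = viability at or below 30% in both replicate assays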;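 note: 100% = median of untreated cell wells with 0.1% DMSO on each plate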); conditions: HUVEC proliferation, CellTiter-Glo luminescence, 72 h; at 10 µM; stronger effect = lower value
[5] = H69AR cell proliferation blockers – human, duplicate replicates, primary screen (AID 580;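 active = viability at or under a set limit in both replicates, limit being median viability minus 3 SD, cut at about 48% in these data, passing the limit was not always enough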;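 note: 100% = mean luminescence of untreated wells and 0% = no signal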); conditions: H69AR lung tumor cells viability, ATP luminescence, 72 h; at 10 µM; stronger effect = lower value
[6] = MRP1 drug-resistance reversers in H69AR cells – cell-based, doxorubicin co-treatment, pilot screen (AID 601;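 active = viability loss from added drug above about 55%, and viability with drug at most 40%, in both replicates, limit read from the data, passing the limit was not always enough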); conditions: CellTiter-Glo, 72 h, at 10 µM; for differential viability (reversal): stronger effect = higher value
[7] = yeast transport mutant growth inhibition pilot in 384-well plates, post-Golgi transport modulator project (AID 636; in the data active = inhibition above about 31%); conditions: absorbance 615 nm, about 18 h, stronger effect = higher value
[8] = growth suppression of yeast trafficking mutant, preliminary HTS, modulators of trafficking downstream of Golgi apparatus project, 1536-format plate, OD 615 nm (AID 637; in the data active = inhibition above about 30%); conditions: yeast transport mutant growth, absorbance 615 nm, 18 h; stronger effect = higher value
[9] = S. cerevisiae growth inhibition in permissive medium (OD615), pilot counter-assay for S. cerevisiae lifespan shortening project, permissive growth control (AID 705;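 active = growth inhibition above 25% in both replicates, a cutoff set 3 SD above the mean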); conditions: OD615, 24 h, at 10 µM, stronger effect = higher value
[10] = S. cerevisiae growth inhibition in restrictive medium, OD615, pilot screen, restrictive growth control, yeast lifespan reduction project (AID 706;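 active = growth inhibition above a set limit, 3 SD over mean compound inhibition, in both replicates, cut at about 43% in these data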;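 note: modified DeaD lifespan yeast strain shifted to restrictive glucose medium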); conditions: OD615, 48 h, at 10 µM, stronger effect = higher value
[11] = doxorubicin toxicity protection in MRP-1 cells – H69AR cells, CellTiter-Glo, duplicate, MRP-1 activator project, pilot screen (AID 807;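 active = viability increase at or above a cutoff of the median across tested compounds plus 3 SD, cut at about 8.5% in these data, passing the limit was not always enough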;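 note: compound pretreatment 18-22 h then 72 h combined with doxorubicin; 0% = doxorubicin alone and 100% = vehicle without doxorubicin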); conditions: H69AR viability with doxorubicin, CellTiter-Glo luminescence; at 10 µM; stronger effect = higher value
[12] = viability of HCT116 without oncogenic beta-catenin – human colon tumor cells, pilot screen (AID 823;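 active = cell viability at or below a set limit in both duplicate runs, the limit being the all-compound median minus 4 SD, cut at about 23% in these data, passing the limit was not always enough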;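 note: 0% = wells killed by 20 µM Hyamine and 100% = untreated DMSO cell wells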); conditions: HCT116 beta-catenin knockout viability, CellTiter-Glo, 60 h; at 10 µM; stronger effect = lower value
[13] = viability of PTEN-null HCT116 cells – cell-based, HCT116 clonal line, CellTiter-Glo, pilot screen (AID 824;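 active = viability at or below 27.92% in each of two runs, the all-compound median minus 4 SD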;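 note: 0% = 20 µM Hyamine control and 100% = vehicle cell control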); conditions: HCT116 PTEN-deleted viability, 60 h, at 10 µM, stronger effect = lower value
[14] = RAM pathway blockade in budding yeast – dse1pr::URA3 reporter, 5-FOA selection, pilot screen (AID 869);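 note: 0% = DMSO wells with no growth and 100% = 10 µM 1-NA-PP1 with full growth; RAM network block rescues cells from 5-FOA so hits raise OD615 growth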; conditions: S. cerevisiae dse1pr::URA3 5-FOA growth, OD615, 2 d; at 10 µM; stronger effect = higher value; strain carries analog-sensitive mutant Cbk1 kinase
[15] = RAM signaling pathway blockade in yeast – S. cerevisiae, Pdr1DBD-CYC8 efflux-inhibited sensitized strain, primary screen (AID 1298;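 active = RAM network inhibition above 8.4% in each of two replicates, 3 SD over the compound average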;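 note: 0% = DMSO untreated cells without growth and 100% = 10 µM 1-NA-PP1 full growth; higher means more yeast growth rescued from 5-FOA killing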); conditions: S. cerevisiae cbk1-as DSE1-URA3 strain, 5-FOA growth OD615, 2 d; at 50 µM; stronger effect = higher value
[16] = H69AR cells + 2 uM doxorubicin, measured here: viability with 2 uM doxorubicin, stronger effect = lower value
[17] = H69AR cells, compound alone cytotoxicity

CC(Oc1ccccc1)C(=O)NC1CC(C)(C)NC(C)(C)C1 (stereo not given)
inactive: Her2 level [2] 92.5% | viability [3] 92% | viability [4] 79.8% | viability [5] 94% | differential viability (reversal) ([6]; H69AR cells + 2 uM doxorubicin) 2.97% | inhibition [7] -2.69% | inhibition [8] -1% | growth inhibition [9] -11.8% | growth inhibition [10] -2.76% | viability increase [11] -3.63% | viability [12] 97.1% | viability [13] 96.9% | inhibition [14] -0.135% | RAM network inhibition [15] 2.18%
94%: viability [6, 17]
91%: viability [6, 16]
92%: viability [1]

O=C(COc1ccc(=O)n(-c2ccccc2)n1)Nc1ccccc1
92.4%: viability [6, 16]
inactive: Her2 level [2] 95.5% | viability [3] 96% | viability [4] 102% | viability [5] 98.8% | differential viability (reversal) ([6]; H69AR cells + 2 uM doxorubicin) 6.32% | inhibition [7] -4.4% | inhibition [8] 0.82% | growth inhibition [9] -1.58% | growth inhibition [10] 9.99% | viability increase [11] -1.83% | viability [12] 109% | viability [13] 98.6% | inhibition [14] 2.81% | RAM network inhibition [15] 1.04%
98.8%: viability [6, 17]
96%: viability [1]

O=C(Nc1ccc(CN2CCOCC2)cc1)c1cc2ccccn2n1
inactive: Her2 level [2] 103% | viability [3] 100% | viability [4] 94.4% | viability [5] 94.7% | differential viability (reversal) ([6]; H69AR cells + 2 uM doxorubicin) -0.47% | inhibition [7] 0.38% | inhibition [8] 2.5% | growth inhibition [9] -4.72% | growth inhibition [10] 7.87% | viability increase [11] 2.39% | viability [12] 100% | viability [13] 95% | inhibition [14] 0.65% | RAM network inhibition [15] 1.45%
100%: viability [1]
94.7%: viability [6, 17]
95.2%: viability [6, 16]

Clc1cccc(N2CCN(Cc3nc(-c4ccccc4)no3)CC2)c1
95.4%: viability [6, 16]
inactive: Her2 level [2] 96% | viability [3] 90.5% | viability [4] 109% | viability [5] 91.3% | differential viability (reversal) ([6]; H69AR cells + 2 uM doxorubicin) -4.04% | inhibition [7] 0.53% | inhibition [8] -6.5% | growth inhibition [9] 3.02% | growth inhibition [10] 0.865% | viability increase [11] -2.61% | viability [12] 91.5% | viability [13] 90% | inhibition [14] -1.2% | RAM network inhibition [15] 4.99%
91.3%: viability [6, 17]
90.5%: viability [1]

CC(C)(C)SCCNC(=O)COc1ccc(Cl)cc1
94.5%: viability [1]
inactive: Her2 level [2] 90% | viability [3] 94.5% | viability [4] 113% | viability [5] 109% | differential viability (reversal) ([6]; H69AR cells + 2 uM doxorubicin) 19.5% | inhibition [7] -6.89% | inhibition [8] 4.1% | growth inhibition [9] -8.49% | growth inhibition [10] -12% | viability increase [11] 0.22% | viability [12] 96.2% | viability [13] 96.9% | inhibition [14] -0.23% | RAM network inhibition [15] 4.53%
109%: viability [6, 17]
89.4%: viability [6, 16]

Cc1cccc(-n2ncc3c(NCc4cccnc4)ncnc32)c1
inactive: Her2 level [2] 93% | viability [3] 95.5% | viability [4] 99.3% | viability [5] 88% | differential viability (reversal) ([6]; H69AR cells + 2 uM doxorubicin) -3.23% | inhibition [7] -4.8% | inhibition [8] 0.5% | growth inhibition [9] -8.17% | growth inhibition [10] -8.12% | viability increase [11] -0.52% | viability [12] 89.4% | viability [13] 87.5% | inhibition [14] 2.54% | RAM network inhibition [15] 2.13%
91.2%: viability [6, 16]
95.5%: viability [1]
88%: viability [6, 17]

Fc1ccc(-c2nnc3ccc(N4CCCC4)nn23)cc1
94.5%: viability [6, 17]
inactive: Her2 level [2] 90.5% | viability [3] 80% | viability [4] 64.2% | viability [5] 94.5% | differential viability (reversal) ([6]; H69AR cells + 2 uM doxorubicin) 16.8% | inhibition [7] -0.27% | inhibition [8] 8.52% | growth inhibition [9] 11.7% | growth inhibition [10] 32.5% | viability increase [11] -5.62% | viability [12] 102% | viability [13] 86.3% | inhibition [14] 0.685% | RAM network inhibition [15] 5.61%
80%: viability [1]
77.7%: viability [6, 16]

Cc1nc2ccccc2c2oc(C(=O)NCCCN3CCCC3=O)cc12
77.9%: viability [6, 16]
91.8%: viability [6, 17]
inactive: Her2 level [2] 97.5% | viability [3] 91% | viability [4] 84.3% | viability [5] 91.8% | differential viability (reversal) ([6]; H69AR cells + 2 uM doxorubicin) 13.9% | inhibition [7] -5.73% | inhibition [8] -2.62% | growth inhibition [9] -0.475% | growth inhibition [10] -1.4% | viability increase [11] -1.47% | viability [12] 94.5% | viability [13] 96.8% | inhibition [14] 1.9% | RAM network inhibition [15] 6.62%
91%: viability [1]

Nc1nc(N2CCCCC2)nc(N(c2ccccc2)c2ccccc2)n1
70.6%: viability [6, 17]
75%: viability [6, 16]
inactive: Her2 level [2] 104% | viability [3] 107% | viability [4] 69.3% | viability [5] 70.6% | differential viability (reversal) ([6]; H69AR cells + 2 uM doxorubicin) -4.36% | inhibition [7] -5.2% | inhibition [8] -2.33% | growth inhibition [9] -12.8% | growth inhibition [10] 8% | viability increase [11] -1.3% | viability [12] 89.5% | viability [13] 87.1% | inhibition [14] 0.36% | RAM network inhibition [15] 1.36%
107%: viability [1]

COc1cccc(NC(=O)c2nc3nc(C)cc(C(F)F)n3n2)c1
84%: viability [6, 17]
86.8%: viability [6, 16]
100%: viability [1]
inactive: Her2 level [2] 106% | viability [3] 100% | viability [4] 93.9% | viability [5] 84% | differential viability (reversal) ([6]; H69AR cells + 2 uM doxorubicin) -2.74% | inhibition [7] 1.47% | inhibition [8] 4.5% | growth inhibition [9] -11.3% | growth inhibition [10] -11.1% | viability increase [11] 1.69% | viability [12] 107% | viability [13] 101% | inhibition [14] 0.62% | RAM network inhibition [15] -0.33%
